Measured values: PubChem BioAssay AID485297 (National Center for Advancing Translational Sciences (NCATS), 2010)
The campaign covered roughly 320,000 compounds. About 9,100 (2.8%) were called active. Roughly 3% stayed inconclusive and do not appear here. For the sample, actives were picked, then their nearest neighbours and some compounds at random. A number with no mark means an inactive call. Calls come from the whole dose curve; as a rule, active = well fitted activation curve with a large enough effect; inconclusive = small, poorly fitted or top-dose-only effect; inactive = no such curve, though single readings can be large or run the other way.

Test: qHTS Assay for Rab9 Promoter Activators; note: nearly all actives have a fitted effect of over 60% in size; for activation, negative = inhibition: % of control where 0% means no effect
Conditions: Huh7 Rab9 promoter-luciferase reporter, luminescence, 24 h; series mostly up to 9.22 µM; activation, negative = inhibition: at the top concentration
Outline: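 Cell-based reporter: Huh7 stable for Rab9 promoter-driven luciferase, plated in reduced-serum medium with 10% FBS at 1500 cells/well, compound-treated 24 h at 37 °C, luminescence read after 10 min reagent.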
Potency is the fitted concentration of half-maximal effect.

SMILES | activation, negative = inhibition | Potency
COc1ccc(Br)cc1C(=O)NC(=S)Nc1cc(-c2nc3ccccc3[nH]2)ccc1C | -4.21% | 
O=C(O)c1cc(S(=O)(=O)Nc2ccc3cn[nH]c3c2)ccc1Br | 0.286% | 
CCCC(=O)Nc1ccc2c(c1)nc(CCNC(=O)c1ccco1)n2C | 1.93% | 
CCc1c(C)nc2cc(C)[nH]n2c1=O | 1.24% | 
CN(CCc1ccccc1)c1ccc([N+](=O)[O-])cn1 | 16.6% | 
Cc1ccc(C(=O)O/N=C(\N)c2ccccn2)cc1Cl |  | 3160 nM (active)
O=C(COC(=O)CNC(=O)c1ccccc1F)NCC(F)(F)F | -1.45% | 
CCOC(=O)c1nc(-c2ccc3c(c2)OCO3)[nH]c1C | 20.9% | 
CCOC(=O)CCCNC(=O)COC(=O)/C=C/c1ccc2c(c1)OCO2 | 1.1% | 
CCc1ccc(NC(=O)N2CCN(c3ccccc3)CC2)cc1 | 14.7% | 
CCC(=O)c1ccc(OCC(=O)OCC(=O)N2CCc3ccccc3C2)cc1 | -1.46% | 
O=C(Cc1cccs1)Nc1nnc(C2CC2)s1 | 1.92% | 
Cc1cc(C)c(CN2CCN(C(=O)Cn3ccc(NC(=O)OCc4ccccc4)nc3=O)CC2)c(C)c1 | 2.35% | 
O=S(=O)(c1cccc(S(=O)(=O)N2CCC(n3nnc4ccccc43)CC2)c1)N1CCCCC1 | 4.03% | 
CCC(=O)N1CCCc2ccccc21 | -0.452% | 
O=C(Nc1nc(-c2ccc(-c3ccccc3)cc2)cs1)c1cnccn1 | 15% | 
Cc1ccc(C(=O)NNC(=O)c2cc3cc4ccccc4nc3s2)cc1 | 1.92% | 
Cc1ccc(NC(=O)c2cc3ccccc3o2)cc1 |  | 3980 nM (active)
O=c1c2ccccc2c(-c2ccc(F)cc2)nn1-c1ccc(C(F)(F)F)cc1 | 0.147% | 
CN(C)S(=O)(=O)c1ccc(C(=O)NCC2(N3CCOCC3)CCCCC2)cc1 | 0.588% | 
O=C1c2ccccc2C(=O)N1CCC#Cc1ccc2cc(C3(O)CCCCC3)oc(=O)c2c1 | -4.71% | 
COc1cccc(C(=O)OCC(=O)c2[nH]c(C)c(C(C)=O)c2C)c1 | -7.27% | 
O=C(NNC(=S)Nc1ccc(Br)cc1Cl)c1ccco1 |  | 2820 nM (active)

SMILES | activation, negative = inhibition | Potency
COc1cccc(NC(=O)c2cc(S(=O)(=O)N3CCc4ccccc43)cn2C)c1 | -7.88% | 
CCCCc1ccc(NC(=O)CN2C(=O)NC(Cc3ccccc3)C2=O)cc1 (configuration not stated) | 5.27% | 
CCOC(=O)c1c(C)[nH]c(C2=NNC(=NC(C)COC)SC2)c1C (configuration not stated) |  | 1580 nM (active)
Cc1nn(CC(=O)Nc2nc3ccccc3s2)c(C)c1[N+](=O)[O-] | -6.26% | 
COc1ccccc1-c1cc(C(=O)NCCCn2ccnc2)no1 | 2.26% | 
CN(C(=O)COC(=O)CCCc1c[nH]c2ccccc12)c1c(N)n(Cc2ccccc2)c(=O)[nH]c1=O | -3.62% | 
O=C(Nc1ccc(-c2csc(Nc3cccc(C(F)(F)F)c3)n2)cc1)c1cccc(C(F)(F)F)c1 | -13.6% | 
Cc1cc(N/C=C\C(=O)c2ccc(Cl)c(Cl)c2)no1 |  | 2820 nM (active)
O=C(Nc1cccc(NC(=O)c2ccco2)c1)c1cnccn1 | 3.39% | 
Cc1cc(NC(=O)CSc2nc3c(cc2C#N)CCCCC3)no1 |  | 2000 nM (active)
Cc1cccc(C)c1NC(=O)CNC(=O)c1ccc2c(c1)OCCO2 | 1.78% | 
CC1CCCCC12NC(=O)N(CC(=O)Nc1ccc(S(=O)(=O)Nc3ncccn3)cc1)C2=O (configuration not stated) | -4.51% | 
CSCCC(NC(=O)c1ccccc1)C(=O)N1CCN(Cc2ccc(Cl)cc2)CC1 (configuration not stated) | -0.803% | 
Cc1ccc(-c2cn(S(=O)(=O)c3cccc([N+](=O)[O-])c3)nc2N)cc1 | -1.36% | 
Cc1ccc(NC(=O)Nc2ccc3oc(C)nc3c2)cc1 |  | 1580 nM (active)
Cc1ccc(S(=O)(=O)N2CCN(C(=O)N3CCOCC3)CC2)c(C)c1 | 0.487% | 
Cc1ccc(N(CC(=O)NCC2CCCO2)C(=O)CNS(=O)(=O)c2ccc(Cl)cc2)cc1 (configuration not stated) | 3.13% | 
CN1CCN(c2ccc(NC(=O)c3ccc4c(c3)OCCO4)cc2Cl)CC1 |  | 2000 nM (active)
COc1ccc2ccn(C)c2c1 | -0.692% | 
CCOc1ccc2nc(N(CCN(C)C)C(=O)c3ccc4ccccc4c3)sc2c1 | 0.0921% | 
CN(C(=O)COC(=O)Cn1cnc2c1c(=O)n(C)c(=O)n2C)C1(C#N)CCCCC1 | 2.9% | 
C=CCN1C(=O)c2ccc(C(=O)N3CCC(C(=O)OCC)CC3)cc2C1=O | -0.533% | 
CCS(=O)(=O)Nc1cccc(-c2cc(-c3ccccc3)c3cc(C)ccc3n2)c1 | -3.65% | 

SMILES | activation, negative = inhibition | Potency
CC1CN(C(=S)SCC(=O)c2ccccc2)CC(C)O1 (configuration not stated) | 17.3% | 
O=C(/C=C\c1ccc2c(c1)OCO2)NC1(C(=O)Nc2ccc3c(c2)OCCO3)CCCCC1 | 0.644% | 
Nc1c(N(CCCO)C(=O)C2CCCC2)c(=O)[nH]c(=O)n1Cc1ccccc1 | 1.33% | 
CCN(CC)c1nc(-c2ccccc2)cc(C(F)(F)F)c1C#N | -1.99% | 
O=C(Nc1ccc2c(c1)OCCO2)c1cnccn1 |  | 2000 nM (active)
CC(C)(C)NC(=O)CSC(=Nc1ccccc1F)NC#N |  | 3980 nM (active)
C=CCn1c(=O)c(C(=O)Nc2ncccc2O)c(O)c2ccccc21 | -1.04% | 
O=C(Nc1ccc(NC(=O)c2ccco2)c(Cl)c1)c1cccc([N+](=O)[O-])c1 | 2.88% | 
O=C(Nc1cccc(Cl)c1)OCc1ccccn1 |  | 3980 nM (active)
O=C(O)c1ccccc1C(=O)Nc1nc(-c2ccccc2)cs1 | 2.84% | 
Cc1ccc2cc(/C=N/Nc3ccc(C(=O)O)cc3)c(Cl)nc2c1 |  | 1260 nM (active)
O=C(CCNC(=O)c1ccccc1)Nc1nc2ccccc2s1 | 23% | 
c1ccc2c(c1)CSc1sccc1C2=C1CCNCC1 | -7.46% | 
CN1CCC(N(C)S(=O)(=O)c2ccc(NC(=O)c3cccc(C#N)c3)cc2)CC1 | -3.53% | 
COc1ccc(S(=O)(=O)N2CCOCC2)cc1NC(=O)Cc1coc2cc(C)ccc12 | -2.27% | 
CC(=O)c1c(C)[nH]c(C(=O)OCC(=O)Nc2c(C)cccc2C)c1C | -11.3% | 
O=C1OC2(CCCCC2)CC2=C1C1O[C@](c3ccsc3)(Cc3ccccc31)O2 | 1.46% [at 1.84 µM] | 
FC(F)(F)c1cnc(Oc2ccccc2-c2nnc(-c3ccc(Cl)cc3)o2)c(Cl)c1 | -2.35% | 
CC(OC(=O)Cc1ccc(F)cc1)C(=O)N1CCc2ccccc21 (configuration not stated) | 1.57% | 
COc1cccc(-c2ccc3c(c2)S(=O)(=O)c2cccc(C(=O)O)c2C3=O)c1OC | -4.96% | 
CCOC(=O)c1sc(N)c(C#N)c1COC(=O)C1=COCCO1 | 0.625% | 
